Assay results reported in PubChem BioAssay AID1240 (Sanford-Burnham Center for Chemical Genomics, 2008).
Hit rate of the full screen: of about 50,000 compounds, about 800 (1.6%) showed an effect of 50% or more. For the sample, strong results were picked, then their nearest neighbours and some compounds at random.

Molecular target: Bcl-2-like protein 10 (Homo sapiens) (UniProt Q9HD36)
Experiment: TR3 peptide-Bcl-B binding displacers, biochemical primary FP assay, phenotype converters (AID 1240);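 also: 0% = Bcl-B with tracer peptide and DMSO and 100% = tracer peptide lacking Bcl-B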
Conditions: GST-Bcl-B / FITC-TR3 peptide fluorescence polarization; stronger effect = higher value; compound at 3.75 mg/L

Chain of Bcl-2-like protein 10 (Homo sapiens) (Q9HD36 whole entry, looked up): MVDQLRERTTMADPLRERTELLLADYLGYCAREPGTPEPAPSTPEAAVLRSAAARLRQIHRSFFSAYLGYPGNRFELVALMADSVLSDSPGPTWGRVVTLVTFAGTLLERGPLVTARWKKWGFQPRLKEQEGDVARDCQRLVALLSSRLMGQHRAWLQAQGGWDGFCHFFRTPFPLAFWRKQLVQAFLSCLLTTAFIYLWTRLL

Compound | displacement
Cc1cc(/C=N/NC(=O)c2ccccn2)c(C)n1-c1cccc(Cl)c1 | -15.5%
COc1ccc(C=C2NC(=S)N(c3ccccc3)C2=O)c(OC)c1 | 3.7%
O=C1NC(=O)/C(=C\c2ccc(O)cc2)S1 | 1.8%
COc1cc2c(cc1NS(=O)(=O)c1ccc([N+](=O)[O-])cc1)oc1ccccc12 | -2.9%
COC(=O)C(NS(=O)(=O)c1ccccc1)C(C)C (centres undefined) | -12%
CCOC(=O)/C=C/C(=O)Nc1sc(C)c(C)c1C(N)=O | -2%
C=CCN1C(=O)/C(=C\c2ccc3c(c2)OCO3)C(=O)NC1=S | 4.4%
COc1cc(/C=C2/SC(=S)N(C)C2=O)ccc1OCCOc1ccc([N+](=O)[O-])cc1 | 74.5%
COCCCNC(=O)CN(c1cccc([N+](=O)[O-])c1)S(=O)(=O)c1ccccc1 | 11.1%
COc1cc(/C=c2\sc3nc4ccccc4n3c2=O)cc(Cl)c1OCc1ccccc1Cl | 2.3%
COc1ccc(N(CC(=O)NCc2ccccc2)S(=O)(=O)c2ccc(C)cc2)cc1 | -1.4%
O=[N+]([O-])c1ccccc1/C=N/N1CCN(Cc2ccc(Cl)cc2)CC1 | -1.7%
CCOc1cc(/C=C2\SC(=S)NC2=O)ccc1OC(C)=O | 12%
N#C/C(=C\c1ccc(-c2ccccc2)o1)C(=O)Nc1ccc(C#N)cc1 | 168%
Cc1noc2c1/C(=N\O)CC(c1ccccc1)C2 (centres undefined) | 2.6%
O=C(Nc1ccc2nc3c4ccccc4c4ccccc4c3nc2c1)N1CCOCC1 | 77.1%
O=C(NCCN1CCCC1=O)Nc1ccccc1 | 10.9%
Cc1ccc(-n2c(O)c(/C=N/n3cnnc3)c3ccccc3c2=O)cc1 | 5.8%
N#CC(C#N)=C/C(=C/C(C#N)C#N)c1ccccc1 | 109%
CC(=O)Oc1ccc(/C=c2\sc3nc4ccccc4n3c2=O)cc1 | 28%
CN1CCO/C1=C(C#N)\C=C1/C(=O)N(c2c(Cl)cccc2Cl)c2ccccc21 | 67.6%
N#C/C(=C\c1ccc(-c2ccc(Cl)c(Cl)c2)o1)c1ccccc1 | 135%
Cc1ccccc1N1C(=O)c2ccc(C(=O)O)cc2C1=O | -3.3%
O=C(Nc1cccc(-c2nc3ccccc3s2)c1)c1ccc2c(c1)OCCO2 | 5.6%
Cc1ccc(CNC(=O)C(C)Oc2ccc(Cl)cc2Cl)cc1 (centres undefined) | -12.1%
CCCCOC(=O)Nc1ccc(S(=O)(=O)Nc2cc(C)ccc2C)cc1 | 7.1%
CCOC(=O)C(=O)Nc1nc(C23CC4CC(CC(C4)C2)C3)cs1 | 3.2%
O=c1c2ccccc2nc(/C=C/c2c[nH]c3ccccc23)n1-c1cccc([N+](=O)[O-])c1 | -2.2%
CN1/C(=C\C=N\Nc2ccc([N+](=O)[O-])cc2)C(C)(C)c2ccccc21 | -4.6%
